Results published in PubChem BioAssay AID504444 (National Center for Advancing Translational Sciences (NCATS), 2011).
The whole screen tested about 360,000 compounds, of which about 7,500 (2.1%) were called active. A call without a number means that no potency is given here. Another 20% or so got no clear call; they are omitted. The sample holds actives, similar compounds and a random draw of the others, so the mix is not that of the screen. A number with no mark means an inactive call. The call rests on the fitted dose curve; in most records, active means well fitted inhibition curve with a large enough effect; inconclusive means small, poorly fitted or top-dose-only effect, or effect the other way; inactive means flat fitted curve, though single readings scatter.

assay: Nrf2 qHTS screen for inhibitors; conditions: A549 ARE-Fluc reporter, luciferase luminescence, 18-24 h; series mostly up to 46 µM; further: nearly all actives have a fitted effect of over 60% in size
Procedure, shortened: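 Two sequential reads on A549 ARE_Fluc cells exposed to compound for 18-24 h: a CellTiter-Fluor fluorescence read for viability, then a luciferase luminescence read for Nrf2/ARE activity.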
Potency means the concentration at half of the fitted maximal effect.

Compound | Potency | activity change, negative = inhibition
Cc1cc(Cl)ccc1OCC(=O)N(Cc1ccc(N(C)C)cc1)C1CCS(=O)(=O)C1 (configuration not stated) | inactive | –
CC1CCCN(S(=O)(=O)c2ccc(C(=O)Nc3nnc(-c4ccncc4)o3)cc2)C1 (configuration not stated) | 8.2 µM (active) | –
COc1ccc(CCNc2nc(-c3ccc(Cl)cc3)cc(C(F)(F)F)n2)cc1OC | – | -14.7% [at 9.27 µM]
O=C(Cc1ccc(NC(=O)C2CCCN(C(=O)C3CCCCC3)C2)cc1)Nc1cccc(C(=O)N2CCCCC2)c1 (configuration not stated) | inactive | –
Cc1nn(-c2ccccc2)c2c1C(c1ccc(F)cc1)C(C#N)=C(N)O2 (configuration not stated) | inactive | –
CNC(=O)c1cccc2nc3ccccc3nc12 | 5.8 µM (active) | –
CC(C)N(C(=O)COC(=O)c1ccccc1C(=O)N1CCN(c2ccc(F)cc2)CC1)C(C)C | inactive | –
CCOC(=O)C1CCN(C(=O)CSc2c3c(nc4ccc(Cl)cc24)CCCC3)CC1 | inactive | –
Cc1ccccc1-n1c(SCC(=O)NCc2cccs2)nnc1-c1ccncc1 | inactive | –
COc1ccc(S(=O)(=O)Nc2ccc3cn[nH]c3c2)cc1[N+](=O)[O-] | inactive | –
CC(C)(C)n1nnnc1C(c1ccc(F)cc1)N1CCN(Cc2ccc3c(c2)OCO3)CC1 (configuration not stated) | inactive | –
CCCn1c(=N)n(CC(O)COc2ccccc2OC)c2ccccc21 (configuration not stated) | inactive | –
O=C(CN1CCCSc2ccccc21)N1CCN(S(=O)(=O)c2ccccc2)CC1 | inactive | –
O=C(c1ccc2c(c1)N(Cc1ccccc1)C(=O)c1ccccc1S2(=O)=O)N1CCCC1 | inactive | –
Cc1cccc(N2CCN(C(=O)c3oc(=O)c4ccccc4c3-c3ccccc3)CC2)c1C | inactive | –
Cc1cc(C2=NNC(=Nc3ccc(S(=O)(=O)N4CCOCC4)cc3)SC2)c(C)n1CC1CCCO1 (configuration not stated) | inactive | –
CCCCNS(=O)(=O)c1ccc2nc(SCC(=O)Nc3cc(C)cc(C)c3)[nH]c2c1 | 13 µM (active) | –
CCn1nccc1C(=O)Nc1ccc(Cl)c(Cl)c1 | inactive | –
Cc1ccc(-c2nnc3ccc(SCC(N)=O)nn23)cc1 | inactive | –
COc1ccc(-c2nc3ccccc3s2)cc1NC(=O)COc1ccccc1C | inactive | –
CN(CC(=O)Nc1ccc(OC(F)F)cc1)S(=O)(=O)/C=C/c1ccccc1 | inactive | –
O=C(CSc1nnc(CN2CCCC2)n1-c1ccc(F)cc1)c1ccc2c(c1)OCO2 | inactive | –
CN(C)CCCN(C(=O)c1ccc(S(=O)(=O)N2CCCCCC2)cc1)c1nc2ccc(Br)cc2s1 | 25.9 µM (active) | –
CC(=O)N1c2ccc(S(=O)(=O)N3CCC(C(=O)NCc4ccc(F)cc4)CC3)cc2CC1C (configuration not stated) | inactive | –
Cc1cccc(NC(=O)c2cccc(S(=O)(=O)N3CCCC3)c2)n1 | inactive | –

Compound | Potency | activity change, negative = inhibition
COc1cc2c(-c3ccc4c(c3)OCO4)c(-c3ccsc3)oc(=O)c2cc1OC | inactive | –
CCCCCCn1nnc2sc(-c3ccccc3)cc2c1=O | inactive | –
COc1ccccc1C1C(C#N)=C(N)Oc2c1c(-c1ccccc1)nn2-c1ccccc1 (configuration not stated) | 20.6 µM (active) | –
COc1ccc(-c2cn3c(n2)sc2cc(C(=O)Nc4ccc(F)cc4)ccc23)cc1 | inactive | –
CC1=CC(C)(C)N(C(=O)CSc2nccn2C)c2cc(C)ccc21 | inactive | –
C#CCOCCOCCOCCNc1nc(N2CCN(C(=O)Cn3cc(CCO)nn3)CC2)nc(N2CCN(C(=O)[C@H](CCCCN)n3cc(CCCC)nn3)CC2)n1 | inactive | –
CN(C)c1ccc(C2N(C)C(=O)c3ccccc3N2C)cc1 (configuration not stated) | inactive | –
COC(=O)c1ccccc1NC(=O)Cn1c(=O)cc(C)c2c(C)nn(-c3cccc(Cl)c3C)c21 | inactive | –
COc1ccc(/C=N/NS(=O)(=O)c2ccc(NC(C)=O)cc2)cc1 | inactive | –
CC1(C)CCc2cc(S(=O)(=O)N3CCN(c4nc(-c5cccs5)nc5ccccc45)CC3)ccc2O1 | inactive | –
Cc1ccc(OCCSc2nc(C)c(Cc3ccccc3)c(=O)[nH]2)cc1 | inactive | –
Cc1nc2ccccc2c(C)c1C(=O)c1ccc(F)cc1 | inactive | –
Cn1c(=O)c2c(nc(NCCc3ccccc3)n2Cc2ccccc2)n(C)c1=O | 14.6 µM (active) | –
CCOc1ccc(CCNC(=O)c2cc3c(=O)n(C)c4ccccc4c3n2C)cc1 | inactive | –
O=C1/C(=C\c2ccc(O)cc2)CCC1CNc1ccc(Cl)cc1 (configuration not stated) | inactive | –
COc1cccc2c(C)c(C(=O)O)[nH]c12 | 20.6 µM (active) | –
CC(=O)N1c2ccc(S(=O)(=O)N3CCCC(C(=O)NCc4ccc(Cl)cc4)C3)cc2CC1C (configuration not stated) | 8.2 µM (active) | –
CC(C)=C1SC(N2CCN(c3cccc(C)c3)CC2)=NC1=O | 23.1 µM (active) | –
Cc1cccc(N2CCN(C3=C(c4ccccc4)C(=O)c4ccccc43)CC2)c1C | inactive | –
CC(C)n1cnc2c(NCc3ccccc3)cc(OCC3CCN(C)CC3)cc21 | inactive | –
CCOC(=O)c1c(C)n(S(=O)(=O)c2ccc(C)cc2C)c2ccc(NS(=O)(=O)c3ccc(C)cc3C)cc12 | inactive | –
Cn1c(=O)c2c(nc(SCC(=O)Nc3ccc(F)cc3)n2Cc2ccc(Cl)cc2)n(C)c1=O | inactive | –
NC(=O)c1ccc(NC(=O)COC(=O)c2c3c(nc4ccccc24)/C(=C\c2ccc4c(c2)OCO4)CCC3)cc1 | 14.6 µM (active) | –
CCN(CC)CCCC(C)n1c2nc(=O)[nH]c(=O)c-2nc2cc(Cl)ccc21 (configuration not stated) | 20.6 µM (active) | –
Cn1c(Cc2cccc3ccccc23)nnc1SCC(=O)N1CCN(c2cccc(Cl)c2)CC1 | 10.3 µM (active) | –

Compound | Potency | activity change, negative = inhibition
O=C(C[C@H]1C[C@H](C(=O)N2CCOCC2)[C@@]2(CCC3CCCC3)c3[nH]c4ccc(Cl)cc4c3CCN2C1=O)NCc1ccco1 | 20.6 µM (active) | –
Cc1nn(Cc2ccc(F)cc2)c(C)c1NC(=O)c1cc(CC(C)C)on1 | 20.6 µM (active) | –
CC(C)(C)OC(=O)C[C@H]1C/C=C\C[C@@H](CC(=O)N[C@H](CO)Cc2ccccc2)C(=O)NC[C@@H](c2ccccc2)OC1=O | inactive | –
CCOc1ccc(NC(=S)N2CCC(NC(=O)c3ccccc3)CC2)cc1 | inactive | –
CC(C)S(=O)(=O)c1csc(NC(=O)Nc2ccc(Cl)cc2)c1Cl | 20.6 µM (active) | –
Cc1ccc(S(=O)(=O)c2c(COC(=O)c3cccc(Cl)c3)c(-c3ccccc3)nn2C)cc1 | inactive | –
COc1ccc(C(=O)N(Cc2ccccc2)Cc2ccc(OC)c(COc3ccc(NC(C)=O)cc3)c2)c(O)c1 | inactive | –
COc1ccc(CN2CCN(C(=O)c3cc(C4CC4)nn3-c3ccccc3)CC2)cc1F | inactive | –
COc1ccc(CCNc2nc(-c3cccc(NC(C)=O)c3)cs2)cc1OC | inactive | –
O=C(c1c(F)cccc1F)N1CCN(S(=O)(=O)c2ccc3c(c2)OCCO3)CC1 | inactive | –
Cc1ccc(S(=O)(=O)N2CCN(C(=O)Cn3c(=O)cnc4ccccc43)CC2)c(C)c1 | inactive | –
Cc1ccc(-c2cc(C(F)(F)F)c(C#N)c(SCC(=O)Nc3ccccc3)n2)cc1 | inactive | –
CCC(=O)Nc1ccc2nc(SCC(=O)N3CCc4ccccc43)sc2c1 | inactive | –
O=[N+]([O-])c1ccc(NS(=O)(=O)c2ccccc2)c(Cl)c1 | 11.6 µM (active) | –
CCCn1c2ccccc2c2cnn(CC(=O)N(CC)c3cc(C)ccc3C)c(=O)c21 | inactive | –
CCN(CC)C(=O)[C@H]1CC(CC(=O)NCc2ccco2)C(=O)N2CCc3c([nH]c4ccccc34)[C@]12C (some centres not stated) | inactive | –
COC(=O)c1cc2nc(-c3ccccc3)cc(C(F)(F)F)n2n1 | inactive | –
Cc1ccc2nc(/C(C#N)=C/c3ccccc3F)[nH]c2c1 | inactive | –
Cn1ccc(NC(=O)Nc2ccc(Cl)cc2)n1 | inactive | –
Cc1cccc(N2CCN(c3ccc(NC(=O)/C=C\C(=O)O)cc3)CC2)c1 | inactive | –
COc1cc(Cl)ccc1Nc1ncc(C(=O)N2CCN(c3ccccc3OC)CC2)c2ccccc12 | – | 1.91% [at 9.27 µM]
CC(C)(C)C(=O)Nc1ccc(C(=O)N/N=C/c2ccccc2OC(=O)c2ccc(Cl)cc2Cl)cc1 | 13 µM (active) | –
Cc1ccc(C)c(S(=O)(=O)N2CCN(C(=O)Nc3ccccc3)CC2)c1 | inactive | –
Nc1ccc2c(c1)C(=Cc1cccnc1)c1ccccc1-2 | inactive | –
c1ccc(-c2nc(NCc3ccco3)c3ccccc3n2)cc1 | inactive | –

Compound | Potency | activity change, negative = inhibition
COc1ccc(Br)cc1/C=N/Nc1ccc(S(=O)(=O)Nc2ccccc2C(=O)O)cc1[N+](=O)[O-] | inactive | –
CCOC(=O)C1=CN(Cc2ccc(Br)cc2)S(=O)(=O)N(C)C1C (configuration not stated) | inactive | –
Cc1ccc(Cn2cc(CCC(=O)NCc3ccc(OC(C)C)cc3)c3ccccc32)cc1 | inactive | –
Cc1cc(C)c(SCCc2ccncc2)c(C)c1 | 16.4 µM (active) | –
Cc1ccc(CNC(=O)c2c(-c3ccccc3)noc2C)cc1 | inactive | –
O=C(CCS(=O)(=O)c1ccc2c(c1)NC(=O)CO2)Nc1cccc(C(F)(F)F)c1 | inactive | –
Cc1cccc2nc(-c3ccc(Cl)s3)c(Nc3ccc4c(c3)OCCO4)n12 | inactive | –
COc1ccc(C(=O)C[n+]2ccc(C)cc2)cc1 | inactive | –
CC(C)Cc1cc(C(=O)Nc2cc(Br)ccc2O)no1 | inactive | –
CCCCOc1ccc(CN2C(=O)C(=O)c3cc(Br)cc(C)c32)cc1OC | inactive | –
O=c1c([N+](=O)[O-])cc(C(F)(F)F)cn1Cc1cccc(Cl)c1 | inactive | –
Cc1ccc(CN2CCC(CNC(=O)c3cnn(-c4ccc(C)cc4)c3C3CCN(C(=O)OC(C)(C)C)CC3)CC2)cc1 | inactive | –
Cc1ccc(-c2nn(C(C)(C)C)c3ncnc(N)c23)cc1 | 18.4 µM (active) | –
COC[C@@H]1NS(=O)(=O)c2ccc(Br)cc2O[C@H]1c1ccccc1 | inactive | –
CCC(=O)Nc1ccccc1-c1nc2ccccc2n(CC(=O)Nc2ccc(C)c(C)c2)c1=O | inactive | –
Cc1ccc(S(=O)(=O)N2CCN(c3nc(-n4cnc5ccccc54)nc4ccccc34)CC2)cc1 | inactive | –
O=C1c2ccccc2C(=O)C1c1ccccc1F | inactive | –
Cc1cccc(-n2ncc3c(=O)[nH]c(SCC(=O)Nc4cc(C)on4)nc32)c1 | inactive | –
CCN(CCCNC(=O)c1cc2c(=O)n(CC)c3ccccc3c2s1)Cc1ccccc1 | inactive | –
O=C(Nc1ccc(S(=O)(=O)Nc2nccs2)cc1)c1cccc(S(=O)(=O)N2CCOCC2)c1 | inactive | –
Cc1nn(Cc2ccc(F)cc2)c(C)c1NC(=O)c1cccnc1Cl | inactive | –
COc1ccc(N2CCN(S(=O)(=O)c3ccc4c(c3)CC(=O)N4)CC2)cc1 | – | -2.13% [at 92.2 µM]
